Laboratory results as given in PubChem BioAssay AID602252 (Broad Institute, 2012).
Out of some 300,000 compounds screened, about 2,700 (0.9%) were called active.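 The calls were made as follows: active = mean inhibition of at least 30% with at least half of replicates also reaching 30%; inconclusive = no clear call, values can overlap the other calls; inactive = the rest.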 Shown is part of a subset that was picked to be rich in actives.

target: Golgi-associated PDZ and coiled-coil motif-containing protein (Homo sapiens) (UniProt Q9HD26); experiment: blockade of CAL PDZ-reporter peptide interaction – biochemical, fluorescence polarization, untagged CAL PDZ, HTS, primary screen (AID 602252); details: purified CAL PDZ, TMR-peptide fluorescence polarization, 1 h; at 24.9 µM; stronger effect = higher value;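 also: 0% = DMSO neutral control and 100% = excess unlabeled competitor peptide PRC23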

Compound	inhibition
O=C(CC1Sc2ccccc2NC1=O)NNc1ccc(Cl)c(Cl)c1 (stereo not drawn)	-5.96% (inactive)
CC(=O)c1ccc(NC(=O)CSC(=S)N2CCCC2)cc1	-3.19% (inactive)
O=C(NCc1nnc(SCC(=O)N2CCCCCC2)o1)c1ccc(F)cc1	-2.96% (inactive)
Cc1cc(-n2nc(C)cc2C)n2ncc(-c3ccccc3)c2n1	-1.01% (inactive)
Cc1ccc(C(=O)NCCNC(=O)c2ccccc2)cc1	10.7% (inactive)
COc1cc(C(=O)OCc2cc(=O)n3ccsc3n2)ccc1OC(C)C	-4.78% (inactive)
CC1CCCCC1NCC(=O)Nc1ccccc1C(=O)Nc1ccccc1 (stereo not drawn)	-1.41% (inactive)
CN(c1ccc(OCC(=O)NC2=NCCS2)cc1)S(=O)(=O)c1ccc(F)cc1	81.4% (active)
O=C(CN1CCN(c2ccccn2)CC1)NC1CCCCC1	11.4% (inactive)
Cc1ccc(S(=O)(=O)N(C)C)cc1NC(=O)CN1c2cccc3cccc(c23)S1(=O)=O	1.34% (inactive)
CCCCCC1CC(COc2ccccc2)OC1=O (stereo not drawn)	8.53% (inactive)
CCOc1ccc(C(=O)NCC(=O)N2CCCCCCC2)cc1OCC	2.87% (inactive)
O=C(/C=C/c1c(F)cccc1Cl)Nc1nn[nH]n1	133% (active)
CC(C)Cn1cnc2c(SCc3ccc(Cl)cc3)nc(N)nc21	-5.42% (inactive)
COc1ccc(CC(=O)N[C@@H]2c3cc(OC)c(OC)cc3C[C@H]2OCc2ccccc2)cc1	-0.172% (inactive)
CC(C)c1ccc(C=NNc2ccc([N+](=O)[O-])cn2)cc1	-3.5% (inactive)
COC(=O)[C@]1(Cc2ccccc2)N[C@H](CN(C)S(=O)(=O)c2ccc(OC(F)(F)F)cc2)[C@@H]2C(=O)N(C)C(=O)[C@@H]21	-4.26% (inactive)
O=C(OCC(=O)N1CCN(c2ccccc2)CC1)c1ccc([N+](=O)[O-])s1	4.92% (inactive)
CC1CN(C(=O)c2ccc([N+](=O)[O-])s2)CC(C)O1 (stereo not drawn)	0.023% (inactive)
O=C1c2oc3ccc(Br)cc3c(=O)c2C(c2cccc(F)c2)N1CCO (stereo not drawn)	3.36% (inactive)
COc1ccc(NC(=O)C(C)N2c3cccc4cccc(c34)S2(=O)=O)c(OC)c1 (stereo not drawn)	62.5% (active)

Compound	inhibition
O=c1[nH]c2ccc(S(=O)(=O)N3CCCC3)cc2[nH]1	-3.37% (inactive)
CCOC(=O)CNC(=O)/C=C/c1c(Cl)cccc1Cl	-4.11% (inactive)
CCOc1ccc(S(=O)(=O)N2CCN(C(=O)c3oc4ccccc4c3C)CC2)cc1	2.11% (inactive)
CSc1ccccc1NC(=O)c1ccc2c(c1)CCN2S(C)(=O)=O	-1.36% (inactive)
O=C(O)c1ccc(S(=O)(=O)N2CCOCC2)o1	32.5% (active)
COc1ccc(CNCCCn2cnc3c(OCc4ccccc4)ncnc32)cc1	-2.18% (inactive)
NC(=S)N/N=C/c1ccc([N+](=O)[O-])cc1	1.65% (inactive)
Cc1cccc(OCC(=O)Nc2ccc(C(=O)O)cc2NC(=O)COc2cccc(C)c2)c1	-0.14% (inactive)
COc1ccc(CCNC(=O)c2ccc3c(c2)NC(=O)C(N2CCOCC2)S3)cc1OC (stereo not drawn)	-1.17% (inactive)
Fc1ccc(NC(=S)N2CCc3[nH]c4ccccc4c3C2)cc1	0.223% (inactive)
O=C(Nc1c(Br)cc2c(c1Br)Cc1cc([N+](=O)[O-])ccc1-2)C(Cl)Cl	-7.68% (inactive)
Cc1cc(C)c(C#N)c(N2CCC(C(N)=O)CC2)n1	47.5% (active)
CCC(CO)Oc1cc(NCc2ccccc2)c2ncn(C3CCCC3)c2c1 (stereo not drawn)	2.05% (inactive)
O=C(NCCc1c[nH]c2ccc(Cl)cc12)c1ccc([N+](=O)[O-])cc1	-7.41% (inactive)
Cc1ccc(C(=O)OC(C)CN2CCOCC2)cc1 (stereo not drawn)	70.2% (active)
CN1CCC(N(C)C(=O)c2ccc(Cl)c(S(=O)(=O)Nc3ccc(Cl)cc3)c2)CC1	4.93% (inactive)
O=C1NCC(c2ccccc2)(c2ccccc2)C(=O)N1	41.9% (active)
COc1ccc(-c2noc(CCC(=O)N3CCN(c4cccc(C)c4)CC3)n2)cc1	-3.56% (inactive)
CCO[C@H]1OC(C(=O)N2CCOCC2)=C[C@@H](c2ccc3c(c2)OCO3)[C@@H]1CCCO	31.2% (active)
CC(=O)OC1CCC2(C)C(=CCC3C4CC(=O)N(O)C(=O)C4(C)CCC32)C1 (stereo not drawn)	-3.51% (inactive)
CSCCC1NC(=O)N(CC(=O)Nc2cccc(S(=O)(=O)N3CCCCCC3)c2)C1=O (stereo not drawn)	-13.3% (inactive)

Compound	inhibition
CCN(CC(=O)NCc1ccc(Cl)cc1)C(=O)c1c(C)noc1C	-2.21% (inactive)
COc1ccc(-c2c(-c3cc(OC)cc(OC)c3)n(C)c3ccc(-c4ccn[nH]4)cc23)cc1	-3.15% (inactive)
O=C1CC2(CCCC2)C(=O)N1CN1CCN(S(=O)(=O)c2ccc(F)cc2F)CC1	-4.29% (inactive)
O=C(NC(=S)Nc1ccc(Br)cc1F)C1CCCCC1	-6.68% (inactive)
CC(C)N(C(=O)CSc1nnc(NC2CC2)s1)c1ccccc1	31.5% (active)
CN1C(c2ccc(F)cc2)=CS/C1=C(/C#N)c1nnc2n1-c1ccccc1SC2	7.66% (inactive)
O=C1C=CN2CCCC2CC1 (stereo not drawn)	-1.74% (inactive)
Cc1ccc2[nH]cc(CCNC(=O)c3ccc([N+](=O)[O-])cc3)c2c1	-3.1% (inactive)
Cc1[nH]c2c(C(=O)N3CCCC(CCC(=O)NCc4ccccc4F)C3)cccc2c1C (stereo not drawn)	46.8% (active)
COc1ccc(CNC(=O)C[C@H]2C[C@H](C(=O)N3CCOCC3)[C@@]3(CCC4CCCC4)c4[nH]c5ccc(Cl)cc5c4CCN3C2=O)cc1OC	-0.587% (inactive)
C=CC[C@@H](CC(=O)N[C@@H](CO)Cc1ccccc1)C(=O)NCCOC(=O)[C@@H](CC=C)CC(=O)OC(C)(C)C	-4.88% (inactive)
O=C1NC(c2ccccc2)Cc2ccncc21 (stereo not drawn)	0.221% (inactive)
Cc1cccc(OC(=O)c2sc3ncn(C)c(=O)c3c2C)c1	-1.6% (inactive)
Cn1cnnc1Sc1ccc(CN2CCN(C3CCCC3)C(CCO)C2)o1 (stereo not drawn)	2.66% (inactive)
Cc1ccccc1NCC(=O)N/N=C\c1ccc([N+](=O)[O-])s1	-2.26% (inactive)
COc1cc(C2c3cc4c(cc3C(O)C3COC(=O)C23)OCO4)cc(OC)c1OC (stereo not drawn)	-1.27% (inactive)
CN1CCN(S(=O)(=O)c2ccc(N3CCN(c4ccccc4O)CC3)c([N+](=O)[O-])c2)CC1	-6.2% (inactive)
COc1cc(OC)cc(-c2sc3ccc(OC)cc3c2-c2ccc3cc[nH]c3c2)c1	-4.97% (inactive)
CCNC(=S)Nc1ccc(OC(F)(F)F)cc1	-0.766% (inactive)
O=[N+]([O-])c1ccc(C=NN=Cc2ccc([N+](=O)[O-])cc2)cc1	76.3% (active)
CC/C(=C(/c1ccccc1)c1ccc(OCC[N+](C)(C)C)cc1)c1ccccc1	5.44% (inactive)

Compound	inhibition
O=C(O)c1ccc(/C=C2\SC(=S)N(NC(=O)c3ccc(Br)cc3)C2=O)cc1	15.4% (inactive)
COc1cccc2c1C(=O)c1c(O)c3c(c(O)c1C2=O)CC(O)(C(C)=NNC(=O)c1ccc(Cl)c(Cl)c1)CC3OC1CC(N)C(O)C(C)O1 (stereo not drawn)	-11.4% (inactive)
COc1ccccc1-n1nnnc1S(=O)(=O)Cc1ccc(Cl)cc1	95.3% (active)
CCOc1nc(OCC)nc(-n2cc(-c3ccccc3)nn2)n1	145% (active)
CC(=O)NC(=S)Nc1ccc(NC(=S)NC(=O)c2ccc([N+](=O)[O-])cc2)cc1	56.3% (active)
COc1ccc(N=C2C=CC(=O)O2)cc1	-18.5% (inactive)
CCCCC(=O)NC(c1ccc(OC)c(OC)c1)c1ccc2cccnc2c1O (stereo not drawn)	-1.93% (inactive)
COc1ccccc1C(=O)NCCC(=O)NCC(c1ccco1)N1CCCCC1 (stereo not drawn)	2.93% (inactive)
CCOc1ccc(NC(=O)c2nc(SCC)ncc2Cl)cc1	-1.2% (inactive)
O=C(C1CCN(C2CCN(Cc3cccc4c3OCO4)CC2)CC1)N1CCOCC1	37.8% (active)
O=S(=O)(Cc1ccc(Cl)cc1Cl)c1ccc(Cl)cc1	-1.54% (inactive)
Cc1c(C(N)=O)sc2ncn(CCOc3ccccc3)c(=O)c12	40.6% (active)
COc1ccc(-c2ccc(CCC(=O)O)n2-c2ccc(O)cc2)cc1	-0.609% (inactive)
COc1cc(/C=N/N2CCN(c3ccccc3)CC2)ccc1OC(C)=O	4.07% (inactive)
COc1ccc(CNC(=O)C[C@H]2C[C@H](C(=O)N3CCOCC3)[C@@]3(C)c4[nH]c5cc(CCC(=O)N(C)C)ccc5c4CCN3C2=O)cc1OC	-5.01% (inactive)
O=C(O)c1cccc(S(=O)(=O)Nc2ccc(O)cc2Sc2nc3ccccc3s2)c1	-1.01% (inactive)
Oc1ccc(-c2[nH]ncc2-c2nc3ccccc3s2)c(O)c1	-4.79% (inactive)
O=[N+]([O-])c1cccc(C=NN=Cc2ccccc2O)c1	6.22% (inactive)
Cc1cc2c(cc1C)NC1(C[C@H]3CCC(=O)N4CC[C@@H](C1)[C@@H]34)C(=NC(C)(C)CC(C)(C)C)N2 (stereo partly drawn)	-3.52% (inactive)
COCCN(C(=O)C(C)N1C(=O)c2ccccc2C1=O)c1c(N)n(CC(C)C)c(=O)[nH]c1=O (stereo not drawn)	-19.9% (inactive)
